Experimental data as given in PubChem BioAssay AID504621 (Broad Institute, 2011).
In all, about 310,000 compounds went through this assay and about 970 (0.31%) were called active. The entries come from a sample that favours actives as a whole. Unmarked numbers belong to inactive results.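 How the source made its calls: active means every replicate shows inhibition above about 80%, whatever the replicate mean (limit read from the data); inconclusive means mean inhibition reaches the set limit but some replicate falls short; inactive means the rest.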

assay: reduced ATP signal of yeast carrying P. falciparum Hsp90 – S. cerevisiae, BacTiter-Glo luminescence, single point, set 2, antimalarial PfHsp90 inhibitor project, primary screen (AID 504621);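 further: yeast relying on Plasmodium falciparum Hsp90 in place of its own; 0% = DMSO neutral controls and 100% = 20 µM radicicol positive controls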; conditions: S. cerevisiae expressing PfHsp90, growth, 48 h, at 9.4 µM, hits give high values

Row | SMILES | inhibition
1 | CC(CC(C#N)(c1ccccc1)c1ccccc1)N1CCCCC1 (centres undefined) | 13.9%
2 | CCCCCCCCCCCCn1ccc(=N)cc1 | 93.6% (active)
3 | CCC(=O)OC(Cc1ccccc1)(c1ccccc1)C(C)CN(C)C (centres undefined) | 34.8%
4 | CC1C(=O)OC2CCN3CC=C(COC(=O)C(C)(O)C1(C)O)C23 (centres undefined) | 11.4%
5 | O=C(c1ccccc1)C(O)(CN1CCCCC1)c1ccccc1 (centres undefined) | 8.04%
6 | CC12CCC3C(CCC4CC(=O)CCC43C)C1CC(=NO)C2=O (centres undefined) | -28.6%
7 | CC(=O)C1(O)CCC2C3CCC4=C(Cl)C(=O)CCC4(C)C3CCC21C (centres undefined) | 7.87%
8 | CCOC(=O)C1(c2ccccc2)CCN(CC(O)c2ccc(NC(C)=O)cc2)CC1 (centres undefined) | -7.12%
9 | CC1CC=CCC12C(=O)NC(=S)NC2=O (centres undefined) | 3.23%
10 | COC1C(O)C(C)OC(OC2CCC3(C=O)C(CCC4C3CCC3(C)C(C5=CC(=O)OC5)CCC43O)C2)C1O (centres undefined) | -24.6%
11 | CC12CCC(O)CC1CCC1C2CCC2(C)C(C(=O)CC(O)C(F)(F)F)CCC12 (centres undefined) | -14.7%
12 | CN(C)CC1Oc2ccccc2OC1(O)c1ccccc1 (centres undefined) | 102% (active)
13 | CCC(C)(O)C(=O)OC1C(=O)OC2CC3C(C)=CC(=O)C(O)C3(C)C3C4(O)OCC23C1C(C)C4O (centres undefined) | -25.9%
14 | CC(=O)OC1C2(CC3N4C(=O)C5(CO)SSC4(CC31O)C(=O)N5C)OC(C)C(C)(C)C2=O (centres undefined) | 11.7%
